Inconclusive results are not listed. Calls of active or inactive are those of the source. How the source made its calls, unless noted: active means hit-call score of the fitted dose curve at least 0.9, where 1 is the maximum; inconclusive means response in the unintended direction; inactive means score below 0.9.
target: Estrogen receptor (Homo sapiens) (UniProt P03372); assay: OT_ERa_GFPERaERE_0480: Odyssey Thera (OT) 8-hour HeLa Transcription Induction Assay for Estrogen Receptor (AID 2283381; active means hit-call score of the fitted dose curve at least 0.9, where 1 is the maximum; inactive means score below 0.9)
How it was run: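 GFP-ERE reporter, HeLa, 8 h exposure. Readout: fluorescence microscopy, high-content image analysis. Fit direction positive vs DMSO negative control.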

Sequence of Estrogen receptor (Homo sapiens) (P03372 whole entry, looked up): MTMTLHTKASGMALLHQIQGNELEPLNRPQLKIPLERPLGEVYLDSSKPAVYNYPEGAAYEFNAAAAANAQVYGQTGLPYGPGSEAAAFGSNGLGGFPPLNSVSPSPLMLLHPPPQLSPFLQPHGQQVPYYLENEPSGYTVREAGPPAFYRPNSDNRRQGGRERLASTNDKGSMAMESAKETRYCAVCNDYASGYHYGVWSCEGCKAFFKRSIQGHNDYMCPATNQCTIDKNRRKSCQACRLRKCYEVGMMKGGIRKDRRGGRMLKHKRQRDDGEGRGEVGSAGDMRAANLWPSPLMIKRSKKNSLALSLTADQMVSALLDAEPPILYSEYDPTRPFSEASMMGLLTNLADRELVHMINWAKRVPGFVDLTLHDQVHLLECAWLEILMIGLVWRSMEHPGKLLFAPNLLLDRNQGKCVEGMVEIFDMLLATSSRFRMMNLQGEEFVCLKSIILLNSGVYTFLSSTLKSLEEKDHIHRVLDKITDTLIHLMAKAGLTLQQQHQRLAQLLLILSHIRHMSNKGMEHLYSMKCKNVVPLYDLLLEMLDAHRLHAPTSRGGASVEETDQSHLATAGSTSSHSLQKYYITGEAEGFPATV

Row | Structure (SMILES) | outcome | AC50
1 | O=C1CCCN1 | inactive | –
2 | Cc1ccccc1C(=O)Nc1cccc(OC(C)C)c1 | inactive | –
3 | C[C@H]1CCCC(=O)CCC/C=C/c2cc(O)cc(O)c2C(=O)O1 | – | 0.103 µM (active)
4 | C=CC#N | inactive | –
5 | C=CC(=O)OCCCCCC(C)C | inactive | –
6 | CC(C)OC(=O)Nc1ccccc1 | inactive | –
7 | Cc1ccc2ccccc2c1C | inactive | –
8 | COC(=O)c1sccc1S(=O)(=O)NC(=O)Nc1nc(C)nc(OC)n1 | inactive | –
9 | CC1(C)CCC(Cc2ccc(Cl)cc2)C1(O)Cn1cncn1 (stereo not given) | inactive | –

target: Estrogen receptor (Homo sapiens) (UniProt P03372); assay: OT_ERa_GFPERaERE_0120: Odyssey Thera (OT) 2-hour HeLa Transcription Induction Assay for Estrogen Receptor (AID 2283382)
How it was run: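 Fluorescence microscopy read-out: inducible fluorescent protein reporter in HeLa cells, imaged 2 h post-dose. Signal increase over DMSO negative control fitted as single primary endpoint via high content image analysis.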

Row | Structure (SMILES) | outcome | AC50
10 | Cl/C=C/Cl | inactive | –
11 | CCOC(=O)Nc1cccc(OC(=O)Nc2ccccc2)c1 | inactive | –
12 | O=C1CCCN1 | inactive | –
13 | Cc1ccccc1C(=O)Nc1cccc(OC(C)C)c1 | inactive | –
14 | CCC1(c2ccc(N)cc2)CCC(=O)NC1=O (stereo not given) | inactive | –
15 | C[C@H]1CCCC(=O)CCC/C=C/c2cc(O)cc(O)c2C(=O)O1 | – | 0.0915 µM (active)
16 | COP(=O)(OC)O/C(=C\Cl)c1cc(Cl)c(Cl)cc1Cl | inactive | –
17 | C=CC(=O)OCCCCCC(C)C | inactive | –
18 | COP(=O)(OC)OC | inactive | –
19 | CC(C)OC(=O)Nc1ccccc1 | inactive | –
20 | c1cc[c]([Hg][c]2ccccc2)cc1 | inactive | –
21 | Cc1ccc2ccccc2c1C | inactive | –
22 | CCOP(=S)(OCC)Oc1nc(Cl)c(Cl)cc1Cl | inactive | –
23 | CC(C)(C)c1cc(O)ccc1O | inactive | –
24 | Fc1ccc(C2(Cn3cncn3)OC2c2ccccc2Cl)cc1 (stereo not given) | inactive | –
25 | COC(=O)c1sccc1S(=O)(=O)NC(=O)Nc1nc(C)nc(OC)n1 | inactive | –
26 | CC1(C)CCC(Cc2ccc(Cl)cc2)C1(O)Cn1cncn1 (stereo not given) | inactive | –

target: Bile acid receptor (Homo sapiens) (UniProt Q96RI1); assay: OT_FXR_FXRSRC1_0480: Odyssey Thera (OT) 8-hour HEK293T Protein-Complementation Assay for Farnesoid X receptor/SRC-1 Co-activator (AID 2283383)
How it was run: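 Fluorescence intensity read-out, 8 h post-dose, HEK293T protein-fragment complementation; FXR bait and SRC-1 prey each linked to reporter fragments. Activity scored as signal increase over DMSO negative control.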

Sequence of Bile acid receptor (Homo sapiens) (Q96RI1 whole entry, looked up, the tested form may be a part): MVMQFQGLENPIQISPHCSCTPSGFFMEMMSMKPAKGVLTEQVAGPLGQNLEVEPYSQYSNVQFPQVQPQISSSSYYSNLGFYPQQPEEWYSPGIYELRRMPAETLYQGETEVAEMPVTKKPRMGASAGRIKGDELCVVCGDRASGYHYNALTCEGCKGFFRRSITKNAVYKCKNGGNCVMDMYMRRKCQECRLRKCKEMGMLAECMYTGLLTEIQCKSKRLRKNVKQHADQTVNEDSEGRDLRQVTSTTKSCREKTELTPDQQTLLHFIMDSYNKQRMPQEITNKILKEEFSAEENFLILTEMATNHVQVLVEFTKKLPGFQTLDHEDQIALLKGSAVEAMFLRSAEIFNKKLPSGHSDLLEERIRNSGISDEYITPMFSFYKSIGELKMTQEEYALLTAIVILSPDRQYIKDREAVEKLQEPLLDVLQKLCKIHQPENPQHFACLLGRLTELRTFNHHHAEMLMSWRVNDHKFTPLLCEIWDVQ

Row | Structure (SMILES) | outcome | AC50
27 | O=C(O)C(F)(F)C(F)(F)C(F)(F)C(F)(F)C(F)(F)C(F)(F)C(F)(F)C(F)(F)C(F)(F)C(F)(F)F | inactive | –
28 | COP(=O)(OC)O/C(=C\Cl)c1cc(Cl)c(Cl)cc1Cl | inactive | –
29 | C=CC(=O)OCCCCCC(C)C | inactive | –
30 | COP(=O)(OC)OC | inactive | –
31 | c1cc[c]([Hg][c]2ccccc2)cc1 | – | 29 µM (active)
32 | CCOP(=S)(OCC)Oc1nc(Cl)c(Cl)cc1Cl | – | 35.1 µM (active)
33 | CC(C)(C)c1cc(O)ccc1O | inactive | –
34 | Fc1ccc(C2(Cn3cncn3)OC2c2ccccc2Cl)cc1 (stereo not given) | inactive | –
35 | CC1(C)CCC(Cc2ccc(Cl)cc2)C1(O)Cn1cncn1 (stereo not given) | – | 24.3 µM (active)
